Screening data (PubChem BioAssay)
Most compounds without a hit are left out; they make up all but 7% or so of the library.
a7 integrin act = activates integrin-mediated alleviation for muscular dystrophy; Potency, µM (series often up to 38.3 µM), usual class: activators; hit rate 0.064% among 350,000; alpha7betagal myoblasts, beta-gal FDG fluorescence, 48 h; note: nearly all actives have a fitted effect of over 60% in size
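alpha7betagal+/- myoblasts (passage 13, 250/well) treated 48 h at 37C with compounds at 1:260 dilution of DMSO stock. Lysed, then beta-galactosidase activity read as FDG fluorescence (ex 480/em 540) after 30 min, with pre-read for autofluorescence.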
D3 antag = antagonists of human D3 dopamine receptor | P35462 | D3R cells, DiscoveRx beta-arrestin luminescence, antagonist mode; active compounds read low | max response, negative = inhibition, % | hit rate 2.5% among 360,000 | AID 652054; in the data active = max response below about -50%; inconclusive = no clear call, values can overlap the other calls
Target sequence (P35462 whole entry, looked up): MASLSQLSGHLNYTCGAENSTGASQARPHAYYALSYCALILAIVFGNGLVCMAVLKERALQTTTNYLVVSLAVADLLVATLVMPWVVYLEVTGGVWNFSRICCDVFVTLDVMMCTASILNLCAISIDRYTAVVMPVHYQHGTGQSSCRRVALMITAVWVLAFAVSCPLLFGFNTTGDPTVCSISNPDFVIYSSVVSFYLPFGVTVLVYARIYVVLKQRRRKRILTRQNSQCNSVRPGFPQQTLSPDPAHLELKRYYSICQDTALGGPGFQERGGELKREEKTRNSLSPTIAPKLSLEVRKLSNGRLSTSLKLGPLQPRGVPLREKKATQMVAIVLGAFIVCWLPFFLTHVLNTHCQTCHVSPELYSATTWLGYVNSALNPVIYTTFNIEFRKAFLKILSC
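Cells expressing the human receptor were seeded at 1500 cells/well, incubated overnight at 37 degrees C in 5% CO2, then exposed to library compounds with dopamine controls for 90 minutes at 37 degrees C before luminescent detection.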
D3 ag = agonists of human D3 dopamine receptor. P35462. D3R DiscoveRx beta-arrestin cells, luminescence, 90 min. max activation, %. hit rate 0.58% among 410,000; in the data active = max activation above about 30%
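Cells at 1500/well, incubated overnight, then treated with pinned compounds (dopamine as control) for 90 min at 37 degrees C. DiscoveRx reagent added for 30 - 60 minutes at room temperature; luminescence read.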
S2 tox = cell viability loss in ATXN counter-screen | Potency, µM (doses to about 56.7 µM), usual class: cytotoxic | S2 cells (HEK-293 line with an ATXN2-luciferase reporter) viability, CellTiter-Fluor protease fluorescence, 24 h | AID 651635 | hit rate 0.49% among 400,000; note: nearly all actives have a fitted effect of over 40% in size
IL-1B inflam inh = blocks inflammasome-driven IL-1 beta release | activity change, % at 57.5 µM | THP-1 LPS/ATP IL-1B secretion, AlphaLISA, 16 h; active compounds read low | hit rate 4.7% among 360,000 | AID 743279; in the data active = activity change below about -50%; inconclusive = mostly about -30% to -49%
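THP-1 cells pretreated 1 hr with compounds (up to 57.5 uM final), then stimulated with LPS (250 ng/mL final) plus ATP (1.25 mM final); secreted IL-1B measured by AlphaLISA after 16 hr, decreased signal indicating inhibition.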
ATXN2 expr inh = inhibitors of ATXN2 expression; Potency, µM (doses to about 57 µM), actives largely listed as inhibitors; hit rate 0.72% among 360,000; AID 1745845; HEK-293 ATXN2-luciferase reporter, luminescence, 24 h; note: nearly all actives have a fitted effect of over 55% in size
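qHTS (up to 57 uM final) was run with 24 h compound exposure of reporter cells at 37 °C. Each well was multiplexed: SteadyGlo luminescence measured ATXN2-luciferase expression after a fluorogenic Gly-Phe-AFC viability readout (25 uM final).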
A number is an active result; - = inactive; ? = inconclusive; . = no result shown; [ ] = remark or other dose. Unless noted, calls come from the whole dose curve; as a rule, active = well fitted curve in the direction sought with a large enough effect; inconclusive = small, poorly fitted or top-dose-only effect, or another doubt; inactive = no such curve, though single readings can be large; an effect the other way counts as inactive or inconclusive.

SMILES | a7 integrin act | D3 antag | D3 ag | S2 tox | IL-1B inflam inh | ATXN2 expr inh
Cc1cccc(N2CCN(Cc3ccc(Br)o3)CC2)c1C | - | -56 | - | - | - | -
COc1ccc(CNC(=O)[C@H](Cc2ccccc2)NC(=O)C2CCNCC2)cc1 | - | - | - | - | - | -
COC(=O)/C(=C\C(=O)c1ccccc1)Nc1cccc(C(F)(F)F)c1 | - | -76 | - | - | - | -
O=C(CCCN1C(=O)/C(=C/c2ccccc2Cl)SC1=S)NNC(=O)c1ccccc1 | - | - | - | ? | -102 | ?
O=C(NCc1ccc2c(c1)OCO2)c1ccc(Cl)nc1 | - | - | - | - | - | -
Cc1csc(=O)n1CCC(=O)OCC(=O)NNC(=O)c1ccc(Cl)cc1 | - | - | - | - | - | -
COc1ccc(C2c3ccc(O)cc3Oc3ncn4nc(-c5ccncc5)nc4c32)cc1OC (centres undefined) | - | - | - | - | -70.3 | -
COc1cc2[nH]c(C(=O)N3CCc4ccccc43)cc2c(OC)c1OC | - | - | - | - | - | -
CCN(Cc1ccccc1)c1cc2c(c3c1ccn3C)C1CCC2C1 (centres undefined) | . | -55.1 | - | - | - | -
O=C(CCC(=O)OCC(=O)c1ccc(-c2ccccc2)cc1)Nc1cccc(Cl)c1 | - | - | - | - | - | -
COCc1c(C(=O)N2CCN(c3ccccc3C)CC2)oc2ccccc12 | - | - | - | - | - | -
Cc1ccc(-c2nc3sc(C(N)=O)c(N)c3c3c2CCCC3)cc1 | - | - | - | - | - | -
CC(C)CCn1c(Sc2nc3ccccc3o2)nc2c1c(=O)[nH]c(=O)n2C | - | - | - | ? | -105 | ?
Cn1c(CNc2ccc(C(=N)N)cc2)nc2cc(C(=O)N(CCC(=O)O)c3ccccn3)ccc21 | . | . | . | . | . | -
Cc1c(O)nc2ccccn2c1=O | - | - | - | - | -65 | -
C#CCNC(=O)C[C@@H]1C[C@@]2(C(=O)OCC)CCC=C2N(Cc2ccco2)C1=O | . | - | - | - | - | -
CCc1ccccc1NC(=S)NCCSc1ccc(Cl)cc1 | - | - | - | - | -98 | -
Cc1csc2c(N3CCN(C(=O)Nc4ccc(Cl)c(Cl)c4)CC3)ncnc12 | - | - | - | ? | -78 | 20µM
C=CCn1c(=O)c2c(C)c(C)sc2n2c(Nc3ccccc3)nnc12 | ? | - | - | - | - | -
CC1(C)O[C@@H]2[C@H](O1)[C@@H](COS(=O)(=O)O)O[C@H]2n1cc(Br)c(=O)[nH]c1=O | - | - | - | - | - | -
Clc1ccccc1N1CCN(Cc2ccc(Br)o2)CC1 | - | -60 | - | ? | - | -
Cc1cc(C)cc(NC(=O)CN(c2cc(C(F)(F)F)ccc2Cl)S(=O)(=O)c2ccccc2)c1 | . | . | - | - | . | -
Cc1ccc(OCC(=O)O/N=C(\N)Cc2ccc(Cl)cc2)cc1 | - | - | - | - | - | -
Cc1c2n(c3ccccc13)CCN(C)C2 | - | ? | - | - | - | -
O=C(Cc1c(Cl)cccc1Cl)NCCc1ccc(Cl)cc1 | - | - | - | - | - | -
SMILES | a7 integrin act | D3 antag | D3 ag | S2 tox | IL-1B inflam inh | ATXN2 expr inh
CCOc1cc(C(=O)Nc2ccc(-c3nc4cc(C)ccc4o3)cc2)cc(OCC)c1OCC | . | . | - | - | . | -
O=C(/C=N/NC(=O)c1ccc(Cl)cc1Cl)c1ccccc1 | ? | - | - | - | -77 | -
COc1cc(-c2cc(C(=O)Nc3ccc(O)cc3)c3ccccc3n2)cc(OC)c1OC | - | - | - | - | -52 | -
CC1=CC(=NOC(=O)/C=C/c2ccccc2)C=C(C)C1=O | - | - | - | - | -64.7 | -
CCc1ccc(C2C(C(C)=O)=C(C(=O)OC)Nc3nnnn32)cc1 (centres undefined) | - | -57 | - | - | - | -
COc1ccc(-n2c(C)c([N+](=O)[O-])c3ccc(O)c(CN(C)C)c32)cc1 | - | - | - | - | -59 | -
COC(C(=O)Nc1ccc(S(=O)(=O)Nc2ccc(F)cc2)cc1)c1ccccc1 (centres undefined) | - | - | - | - | -100.7 | ?
Cc1ccc(C(=O)Nc2ccc(Oc3ccc(C(=O)O)c(C(=O)O)c3)cc2)cc1C | - | - | - | - | - | -
O=C(N/N=C/c1cc(Br)cc(Br)c1O)c1ccncc1 | - | - | - | - | - | ?
O=C(Cc1ccccc1)Nn1c(O)c(/C=C2\C=Nc3ccccc32)sc1=S | - | - | - | - | - | -
C=C1C(=O)OC2C1C(OC(=O)C(C)=CC)CC(=C)C1C(O)C3OC3(C)C21O (centres undefined) | - | - | - | - | -101 | -
CCOC(=O)C1(C)/C(=N/Nc2ccccc2)C(=O)C(=O)N1c1ccccc1 (centres undefined) | - | -57.9 | - | - | - | -
CCN1C/C(=C/c2ccc(N3CCOCC3)cc2)C(=O)/C(=C/c2ccc(N3CCOCC3)cc2)C1 | - | - | - | . | -103.4 | 22.4µM
Cc1cccc(NC(=O)C2CCN(S(=O)(=O)c3c(C)c(C)cc(C)c3C)CC2)n1 | - | - | - | ? | -89 | ?
CCN(CCCNC(=O)c1cc2c(=O)[nH]c3ccc(C)cc3c2s1)Cc1ccccc1 | . | . | - | ? | . | ?
O=C(Nc1nc(-c2ccccc2)cs1)C1CCCO1 (centres undefined) | - | -91 | - | - | - | -
OCCC1CN(CCCc2ccccc2)CCN1Cc1ccc(F)cc1 (centres undefined) | - | -56 | - | - | - | -
CN(C)C(=O)CSc1nc2ccccc2n1Cc1ccccc1 | - | - | - | - | - | -
Cc1ccc(-n2cc(CN3CCN(C(=O)c4ncn[nH]4)CC3)c(-c3ccc(F)cc3)n2)cc1 | - | - | - | ? | -59.4 | .
COC[C@H](NC(=O)c1cnc(C)s1)C(=O)N[C@@H](COC)C(=O)N[C@@H](Cc1ccccc1)C(=O)[C@@]1(C)CO1 | . | . | . | . | . | 0.217µM
C#CC[N+](C)(C)CC#Cc1ccc(Cl)cc1 | - | - | - | - | -67 | -[11.3 µM]
COc1cc(-c2nc(-c3ccc(NC(=O)c4ccc(Br)o4)cc3)no2)cc(OC)c1OC | - | - | 105.4 | ? | - | -
CC1=C(SCc2ccccc2)C(=O)c2ccccc2C1=O | - | -89 | - | ? | -70 | ?
COCCCNc1cc(C)nc2ccccc12 | - | - | - | - | - | -
COC(=O)c1c(N)sc(C(=O)NCCc2ccccc2)c1C | - | - | - | - | - | 3.5µM
Cc1ccc(NC(=S)N(CCCN2CCCC(C)C2)Cc2ccco2)cc1C (centres undefined) | - | -92 | - | - | ? | -
COc1cc(N=c2ssnc2Cl)cc(OC)c1 | - | -71 | - | ? | ? | -
COc1ccccc1N1CCN(C(=O)C2CCN(S(=O)(=O)c3ccc(F)cc3)CC2)CC1 | - | - | - | - | - | -
